The structures appear in SMILES notation. Results filed as inconclusive are left out. Calls of active or inactive are those of the source. Calls follow the shape of the dose curve; as a rule, active = well fitted curve in the direction sought with a large enough effect; inconclusive = small, poorly fitted or top-dose-only effect, or another doubt; inactive = no such curve, though single readings can be large; an effect the other way counts as inactive or inconclusive.

The test system of one assay is MKL-1. Kind of assay: qHTS assay to identify novel small-molecules to repurpose for Merkel cell carcinoma treatment (AID 1296009). Also: nearly all actives have a fitted effect of over 60% in size. The note with it: MCC and control cell lines, CellTiter-Glo viability, 72 h; series mostly up to 46 µM. The method, boiled down:
(§1)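 Cells were incubated with compound for 72 hr at 37 degree celsius before CellTiter-Glo addition. Luminescence was normalized with no-cell wells as full cytotoxicity and DMSO as baseline.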

A further assay deals with MKL-2. Described as above. The note with it: MCC and control cell lines, CellTiter-Glo viability, 72 h; series mostly up to 46 µM. The gist of the method:
as §1
For orientation: In ATP-based viability assays light output follows the ATP content of the culture.

The test system of another assay is UISO. Described as above. The note with it: MCC and control cell lines, CellTiter-Glo viability, 72 h; series mostly up to 46 µM. The method, boiled down:
as §1

Another assay relates to WaGa. Described as above. Conditions: MCC and control cell lines, CellTiter-Glo viability, 72 h; series mostly up to 46 µM. The method, boiled down:
as §1

A further assay concerns HeLa. In words: Primary qHTS to identify gynecologic anti-cancer compounds using libraries of approved drugs and bioactive compounds (AID 1345084). Also: nearly all actives have a fitted effect of over 55% in size. Conditions: Gynecologic cancer cell panel viability, ATPlite luminescence, 48 h; series mostly up to 57.5 µM. The gist of the method:
(§2)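 Cells, 1,000 per well, plated 16 h, then exposed 48 h at 37 C to compounds. Viability by ATPlite luminescence after 15 min at room temperature.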

The subject of a further assay is Hek293T. Described as above. The note with it: Gynecologic cancer cell panel viability, ATPlite luminescence, 48 h, control line for the selectivity index; series mostly up to 57.5 µM. The method, boiled down: as §2
A further assay deals with JEG-3. The assay is described as above. Conditions: Gynecologic cancer cell panel viability, ATPlite luminescence, 48 h; series mostly up to 57.5 µM. The method, boiled down:
as §2

Another assay has as its system OV90. The description is as above. The note with it: Gynecologic cancer cell panel viability, ATPlite luminescence, 48 h; series mostly up to 57.5 µM. The gist of the method: as §2
For a further assay, the system named is PA-1. Described as above. Conditions: Gynecologic cancer cell panel viability, ATPlite luminescence, 48 h; series mostly up to 57.5 µM. The method, boiled down:
as §2

The next assay concerns SKOV3. The description is as above. Conditions: Gynecologic cancer cell panel viability, ATPlite luminescence, 48 h; series mostly up to 57.5 µM. The method, boiled down: as §2
The test system of a further assay is MCC-26. In words: qHTS assay to identify novel small-molecules to repurpose for Merkel cell carcinoma treatment (AID 1296009). Also: nearly all actives have a fitted effect of over 60% in size. Conditions: MCC and control cell lines, CellTiter-Glo viability, 72 h; series mostly up to 46 µM. The gist of the method:
as §1
On the technique in general: In qHTS, concentration-response curves come from the screen itself.

A further assay has as its system MCC-13. Described as above. The note with it: MCC and control cell lines, CellTiter-Glo viability, 72 h; series mostly up to 46 µM. The method, boiled down:
as §1

Another assay deals with C33A. In words: Primary qHTS to identify gynecologic anti-cancer compounds using libraries of approved drugs and bioactive compounds (AID 1345084). Also: nearly all actives have a fitted effect of over 55% in size. The note with it: Gynecologic cancer cell panel viability, ATPlite luminescence, 48 h; series mostly up to 57.5 µM. The method, boiled down:
as §2

A further assay concerns CAOV3. Described as above. The note with it: Gynecologic cancer cell panel viability, ATPlite luminescence, 48 h; series mostly up to 57.5 µM. The method, boiled down: as §2
For a further assay, the system named is CASKI. Described as above. The note with it: Gynecologic cancer cell panel viability, ATPlite luminescence, 48 h; series mostly up to 57.5 µM. The method, boiled down:
as §2

A further assay deals with Es-2. The assay is described as above. Conditions: Gynecologic cancer cell panel viability, ATPlite luminescence, 48 h; series mostly up to 57.5 µM. The method, boiled down: as §2
For a further assay, the system named is Tov-21-G. Described as above. Conditions: Gynecologic cancer cell panel viability, ATPlite luminescence, 48 h; series mostly up to 57.5 µM. The gist of the method: as §2
Potency is read from the fitted curve at half-maximal effect.

As to `O=C(N/N=C/c1ccc([N+](=O)[O-])o1)c1ccc(O)cc1`, the Potency in the assay with MKL-1 is 9.44 µM (active); in the assay on MKL-2, 10.6 µM (active); in the assay on UISO, 13.3 µM (active); in the assay on WaGa it was 10.6 µM (active); in the assay on Hek293T it was 25.1 µM (active); in the assay with OV90 it was 22.4 µM (active). The results for the Potency with PA-1 and in the assay with SKOV3 were 20 µM (active) and 14.1 µM (active), respectively. The Potency entry in the assay with HeLa and in the assay on JEG-3 was “inactive” in each case.

Turning to `CN1CCC[C@@H]1CCO[C@](C)(c1ccccc1)c1ccc(Cl)cc1`, the Potency result with MCC-26 and with HeLa was “inactive” each time. For the same molecule, the Potency in the assay with MKL-1 is 23.7 µM (active); with MKL-2, 9.44 µM (active); with UISO it was 21.1 µM (active); with JEG-3 it was 20 µM (active); in the assay with OV90, 11.2 µM (active); in the assay on SKOV3, 22.4 µM (active).

On to `O=C(O)c1ccc(S(=O)(=O)N(Cl)Cl)cc1`, for which the Potency result with MCC-13, with MKL-1, in the assay with MKL-2, in the assay on UISO, in the assay on WaGa and with C33A was “inactive” each time. The Potency entry with CAOV3, with CASKI, in the assay with Es-2, in the assay with HeLa, with Hek293T and with JEG-3 was “inactive” throughout. The Potency result in the assay on OV90, in the assay on PA-1, with SKOV3 and with Tov-21-G was “inactive” throughout.

In the case of `O=c1[nH]c(=O)n([C@H]2C[C@H](O)[C@@H](CO)O2)cc1F`, the Potency in the assay with WaGa was 0.0335 µM (active); with CAOV3, 1.58 µM (active); in the assay with HeLa, 5.01 µM (active); in the assay with OV90 it was 7.94 µM (active); in the assay on SKOV3, 7.94 µM (active). Moreover, the Potency entry in the assay on Hek293T was “inactive”.

Consider `CN1CCc2cccc3c2[C@H]1Cc1ccc(O)c(O)c1-3`, for which the Potency entry in the assay with MCC-26, with CASKI, with Hek293T, in the assay on OV90 and with SKOV3 was “inactive” in each case. Further, the Potency was 1.33 µM (active) with MKL-1, 0.841 µM (active) in the assay on MKL-2 and 11.9 µM (active) in the assay on WaGa.

Turning to `O=[N+]([O-])c1cccc(S(=O)(=O)NCCNS(=O)(=O)c2cccc([N+](=O)[O-])c2)c1`, the Potency result in the assay on MCC-13, with MKL-1, in the assay with MKL-2, in the assay on UISO, in the assay on WaGa and in the assay with C33A was “inactive” each time. Moreover, the Potency entry with CASKI, in the assay with Es-2, with HeLa, in the assay on Hek293T, with JEG-3 and in the assay on OV90 was “inactive” each time. The Potency entry in the assay on PA-1 and with Tov-21-G was “inactive” in each case.

On to `CCN1/C(=C/C=C/c2sc3ccccc3[n+]2CC)Sc2ccccc21`, for which the Potency is 3.26 µM (active) in the assay with MCC-13; 0.366 µM (active) in the assay on MKL-1; 0.058 µM (active) in the assay with MKL-2; 0.366 µM (active) in the assay with UISO; 0.82 µM (active) in the assay on WaGa; 2.51 µM (active) in the assay with C33A. Also, the Potency in the assay with Es-2 was 2.51 µM (active); with HeLa, 0.891 µM (active); in the assay with Hek293T, 2 µM (active); in the assay on OV90, 2.24 µM (active); in the assay with PA-1, 1.41 µM (active); with SKOV3 it was 0.126 µM (active). Also, the Potency in the assay on Tov-21-G is 891 nM (active).

As for `Oc1c(Cl)cc(Cl)c(Cl)c1Cc1c(O)c(Cl)cc(Cl)c1Cl`, the Potency result in the assay with MCC-26, with CAOV3, with CASKI and in the assay with Tov-21-G was “inactive” throughout. In addition, the Potency in the assay on UISO is 11.9 µM (active); in the assay on WaGa, 23.7 µM (active); with Hek293T, 8.91 µM (active); with OV90, 10 µM (active); with PA-1, 11.2 µM (active).

For the molecule `CCCCCCCCNC(C)C(O)c1ccc(SC(C)C)cc1` (stereo unspecified), in the assay with MKL-2, the Potency is 18.8 µM (active). In addition, in the assay with HeLa, the Potency entry is “inactive”.

As for `CO[C@H]1C=CO[C@@]2(C)Oc3c(C)c(O)c4c(O)c(c(/C=N/N5CCN(C)CC5)c(O)c4c3C2=O)NC(=O)/C(C)=C\C=C[C@H](C)[C@H](O)[C@@H](C)[C@@H](O)[C@@H](C)[C@H](OC(C)=O)[C@@H]1C`, the Potency entry with MCC-13, with C33A, in the assay on CAOV3, with CASKI, in the assay on Es-2 and in the assay on HeLa was “inactive” each time. The Potency result in the assay with Hek293T, in the assay on JEG-3, in the assay on OV90, in the assay on PA-1, in the assay on SKOV3 and in the assay on Tov-21-G was “inactive” each time. In addition, the Potency with MKL-1 is 21.1 µM (active).

For `O=C(Nc1ncc([N+](=O)[O-])s1)c1cccs1`, the Potency result with MCC-26, in the assay on C33A, in the assay on CAOV3, with JEG-3 and in the assay on SKOV3 was “inactive” each time. Further, the Potency is 26.6 µM (active) in the assay on WaGa and 20 µM (active) in the assay with OV90.

For `NS(=O)(=O)c1cc(C(=O)O)cc(N2CCCC2)c1Oc1ccccc1`, the Potency result in the assay on MCC-13, in the assay with MKL-1, with MKL-2, in the assay with UISO, with WaGa and in the assay with C33A was “inactive” in each case. Besides, the Potency entry in the assay with CAOV3, in the assay with CASKI, in the assay on Es-2, in the assay on HeLa, in the assay on Hek293T and in the assay on JEG-3 was “inactive” in each case. In addition, the Potency entry in the assay with OV90, in the assay on PA-1 and in the assay on Tov-21-G was “inactive” each time.

(Values after PubChem BioAssay (NCATS).)
